From PubChem BioAssay (NCATS) come the findings set out here.

Records with an inconclusive call do not appear. Activity calls are given as the source filed them. Calls follow the shape of the dose curve; as a rule, active = well fitted curve in the direction sought with a large enough effect; inconclusive = small, poorly fitted or top-dose-only effect, or another doubt; inactive = no such curve, though single readings can be large; an effect the other way counts as inactive or inconclusive.

Assay [1] is described as follows: Quantitative High-Throughput drug screen in 47 multiple myeloma cell lines against the NCATS MIPE library collection: KMS21BM_JCRB cell viability assay (AID 1918974). Also: potency is read from the fitted curve at half-maximal effect. The note with it: ATP luminescence, 48 h; viability: at 45.8 µM. A digest of the protocol: (§1)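 Viability readout: CellTiter-Glo luminescence following 5 min room-temperature incubation with reagent. Prior exposure: 48 h, 37C, humidified 5% CO2, 500 cells per well.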

A short description of assay [2]: Quantitative High-Throughput drug screen in 47 multiple myeloma cell lines against the NCATS MIPE library collection: KMS26_JCRB cell viability assay (AID 1918975). Also: nearly all actives have a fitted effect of over 45% in size. Also: potency is read from the fitted curve at half-maximal effect. The procedure, abridged:
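Relative luminescence from CellTiter-Glo served as the viability signal, referenced to DMSO-treated (100%) and cell-free medium (0%) controls. Treatment lasted 48 hours at 37C with 500 cells per well.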

Assay [3] can be described thus: Quantitative High-Throughput drug screen in 47 multiple myeloma cell lines against the NCATS MIPE library collection: MMM1_PLB cell viability assay (AID 1918976). Also: nearly all actives have a fitted effect of over 35% in size. Also: potency is read from the fitted curve at half-maximal effect. The procedure, abridged: (§2)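 Cells were exposed to library compounds for 48 hours, after which ATP was measured by CellTiter-Glo. Signal was taken as median relative luminescence units.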
Assay [4] can be described thus: Quantitative High-Throughput drug screen in 47 multiple myeloma cell lines against the NCATS MIPE library collection: MOLP8_DSMZ cell viability assay (AID 1918977). Also: nearly all actives have a fitted effect of over 45% in size. Also: potency is read from the fitted curve at half-maximal effect. The procedure, abridged: as §2
The nature of assay [5]: Quantitative High-Throughput drug screen in 47 multiple myeloma cell lines against the NCATS MIPE library collection: OCIMY1_PLB cell viability assay (AID 1918979). Also: nearly all actives have a fitted effect of over 35% in size. Also: potency is read from the fitted curve at half-maximal effect. As to viability: series mostly up to about 46 µM. The procedure, abridged: as §2
Assay [6] in a line: Quantitative High-Throughput drug screen in 47 multiple myeloma cell lines against the NCATS MIPE library collection: KMS20_JCRB cell viability assay (AID 1918973). Also: nearly all actives have a fitted effect of over 45% in size. Also: potency is read from the fitted curve at half-maximal effect. The procedure, abridged:
as §1

Assay [7] is described as follows: Quantitative High-Throughput drug screen in 47 multiple myeloma cell lines against the NCATS MIPE library collection: NCIH929_DSMZ cell viability assay (AID 1918978). Also: nearly all actives have a fitted effect of over 35% in size. Also: potency is read from the fitted curve at half-maximal effect. A digest of the protocol: as §2
A short description of assay [8]: Quantitative High-Throughput drug screen in 47 multiple myeloma cell lines against the NCATS MIPE library collection: MM1S_ATCC cell viability assay (AID 1918980). Also: nearly all actives have a fitted effect of over 45% in size. Also: potency is read from the fitted curve at half-maximal effect. The procedure, abridged:
as §2

The nature of assay [9]: Quantitative High-Throughput drug screen in 47 multiple myeloma cell lines against the NCATS MIPE library collection: KMS12PE_JCRB cell viability assay (AID 1918972). Also: series mostly up to about 46 µM; nearly all actives have a fitted effect of over 30% in size. A digest of the protocol: as §1

As to `CC(=O)N(C)c1cccc(-c2ccnc3c(C(=O)c4cccs4)cnn23)c1`, the Potency result in [1], in assay [2], in assay [4] and in assay [5] was “inactive” each time. Also, the Potency in assay [3] is 2960 nM (active).

Regarding `C=CCON=C(C[C@H]1O[C@@H]2O[C@]3(C)CC[C@@H]4[C@H](C)CC[C@@H]([C@H]1C)[C@@]24OO3)[C@H]1O[C@@H]2O[C@]3(C)CC[C@H]4[C@H](C)CC[C@@H]([C@@H]1C)[C@@]24OO3`, the Potency in [6] is 372 nM (active); in assay [2], 264 nM (active); in [3], 187 nM (active); in assay [4] it was 235 nM (active); in assay [7], 148 nM (active); in assay [5] it was 187 nM (active). The Potency in [8] is 526 nM (active).

As to `COC(=O)[C@@H](N)CCCN=C(N)N[N+](=O)[O-]`, the Potency entry in assay [9], in assay [4], in [7] and in [8] was “inactive” throughout.

In the case of `CC(=O)Nc1ccc(OC[C@](C)(O)C(=O)Nc2ccc([N+](=O)[O-])c(C(F)(F)F)c2)cc1`, the Potency entry in assay [2] and in assay [7] was “inactive” each time.

Take `C[C@](O)(COc1ccc(C#N)cc1)C(=O)Nc1ccc(C#N)c(C(F)(F)F)c1`: the Potency result in assay [5] is “inactive”.

Turning to `CCN1C[C@]2(OC(=O)c3ccccc3NC(C)=O)CC[C@H](OC)[C@@]34[C@H]5CC6[C@@H](OC)C[C@](O)(C(C[C@@H]23)[C@@H]14)[C@@]5(O)[C@@H]6OC`, the Potency result in assay [9], in [2], in assay [7] and in assay [8] was “inactive” throughout.

`CC(=O)O[C@@]12CO[C@H]1C[C@H](O)[C@@]1(C)C(=O)[C@H](O)C3=C(C)[C@@H](O)C[C@@](O)([C@@H](OC(=O)c4ccccc4)[C@@H]21)C3(C)C`: in assay [2], the Potency entry is “inactive”. The results for the Potency in assay [4] and in [8] were 2960 nM (active) and 10500 nM (active), respectively.

In the case of `COC1=C[C@@H]2[C@@H]3Cc4ccc(OC)c(O)c4[C@]2(CCN3C)CC1=O`, the Potency in assay [6], in [7] and in [8] was 1660 nM (active) each time. In addition, the Potency entry in [4] is “inactive”.

Take `O=C(NCC1CCOCC1)c1cnc(Nc2ccc(Cl)cc2Cl)nc1C(F)(F)F`: the Potency entry in assay [2] was “inactive”. Also, the Potency in assay [3] was 20900 nM (active); in assay [7], 4690 nM (active); in assay [8] it was 3320 nM (active).

As to `C[C@]12CC[C@H]3[C@@H](CCC4=CC(=O)CC[C@@]43C)[C@H]1CC[C@H]2O`, the Potency result in assay [6], in assay [4], in assay [7] and in [8] was “inactive” each time.

As to `CC(C)(C)c1cc(C=C(C#N)C#N)cc(Br)c1O`, the Potency was 13200 nM (active) in assay [6] and 16600 nM (active) in assay [7].

In the case of `COC1=CC(C)=C[C@@H](C)[C@@H](O)[C@@H](C)CC(C)=CC=C[C@H](OC)[C@H]([C@@H](C)[C@@H](O)[C@H](C)[C@@]2(O)C[C@@H](O)[C@H](C)[C@@H](C(C)C)O2)OC1=O`, the Potency in [6] is 1 nM (active); in assay [2] it was 3.3 nM (active); in [3] it was 10500 nM (active); in [4], 4.2 nM (active); in assay [5], 3.7 nM (active); in assay [8], 1480 nM (active).

As to `COc1ccc(N(C(=O)Oc2c(C)cccc2C)c2ccnc(Nc3ccc(N4CCN(C)CC4)cc3)n2)c(OC)c1`, the Potency in [1] is 235 nM (active); in assay [2] it was 1480 nM (active); in assay [3], 3720 nM (active); in assay [4] it was 3720 nM (active); in assay [8] it was 4690 nM (active). The Potency result in assay [5] is “inactive”.

Turning to `O=C(Oc1ccc([N+](=O)[O-])cc1)N1CCC(C(O)(c2ccc3c(c2)OCO3)c2ccc3c(c2)OCO3)CC1`, the Potency result in assay [2], in assay [4] and in [5] was “inactive” each time.

Regarding `CCC(=O)OC1CCC2C3CCC4=CC(=O)CC[C@@]4(C)C3CC[C@]12C` (some centres not stated), the Potency entry in [2], in assay [4] and in [5] was “inactive” throughout.

As for `CO[C@H]1CCC(O[C@H]2C[C@H]([C@]3(C)CC[C@]4(C[C@H](O)[C@@H](C)[C@@H]([C@@H](C)C=C(C)C(=O)[C@H](C)C[C@H](C)C(=O)O)O4)O3)O[C@]3(O[C@@H]([C@H]4O[C@@](O)(CO)[C@H](C)C[C@H]4C)C[C@H]3C)[C@H]2C)O[C@H]1C` (some centres not stated), the Potency in [6] is 235 nM (active); in assay [2], 372 nM (active); in assay [3] it was 1660 nM (active); in assay [4] it was 296 nM (active); in assay [7] it was 833 nM (active); in assay [5], 5260 nM (active). For the same compound, the Potency in assay [8] is 296 nM (active).

In the case of `CCCN1CCO[C@@H]2c3cc(O)ccc3OC[C@@H]21`, the Potency result in assay [9], in [7] and in assay [5] was “inactive” each time. The Potency is 16600 nM (active) in [3] and 14800 nM (active) in assay [8].

With `CN[C@@H]1Cc2cccc3[nH]c(=O)n(c23)C1`, the Potency result in [2], in assay [7] and in assay [5] was “inactive” each time. In addition, in assay [3], the Potency is 5260 nM (active).

As to `c1cc2c(cc1[C@H]1OC[C@H]3[C@H]1CO[C@H]3c1ccc3c(c1)OCO3)OCO2`, the Potency entry in [6], in assay [4] and in assay [7] was “inactive” each time.

On to `COc1ccc2c(c1)[C@]13CCCCC1C(C2)N(C)CC3` (some centres not stated), for which the Potency result in [9], in [3], in [4], in assay [7] and in assay [5] was “inactive” each time.
